# Reference: PubChem BioAssay
# Several values for one entry are separate records, joined by “and”; a condition that tells them apart may be missing. Equal values may be shown once. Results filed as inconclusive are left out. Activity calls are given as the source filed them. Unless noted, no cut-off is given here; in the data, nearly all actives have AC50 up to about 26 µM.
# Legend:
# [1] = growth inhibition of DIPG glioma cells, dose response, cell-based, SU-DIPG-XVII, MIPE5.0, CellTiter-Glo, qHTS (AID 1347060); details: SU-DIPG-XVII viability, CellTiter-Glo ATP luminescence;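 for AC50: cells exposed to compound for 48 hours before viability readout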
# [2] = growth inhibition of DIPG glioma cells, dose response, cell-based, SU-DIPG-XIII, MIPE4.0, CellTiter-Glo, qHTS (AID 1347061; cut-off not given, nearly all actives have AC50 up to about 37 µM;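 note: cells exposed to compound for 48 hours before readout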); details: SU-DIPG-XIII viability, CellTiter-Glo ATP luminescence
# [3] = growth inhibition of DIPG glioma cells, dose response, cell-based, JHH-DIPG-1, MIPE4.0, CellTiter-Glo, qHTS (AID 1347062; cut-off not given, nearly all actives have AC50 up to about 27 µM;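 for AC50: cells exposed to compound for two days before readout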); details: JHH-DIPG-1 viability, CellTiter-Glo ATP luminescence
# [4] = growth inhibition of DIPG glioma cells, dose response, cell-based, SU-DIPG-XIII, MIPE5.0, CellTiter-Glo, qHTS (AID 1347064; cut-off not given, nearly all actives have AC50 up to about 23 µM;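 for AC50: cells exposed to compound for 48 hours before the viability read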); details: SU-DIPG-XIII viability, CellTiter-Glo ATP luminescence
# [5] = viability loss in pontine glioma line – cell-based, SU-DIPG-XXV, MIPE5.0, CellTiter-Glo, qHTS, dose response (AID 1347065); details: CellTiter-Glo ATP luminescence;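 note: cells exposed to compound for 48 hours before ATP readout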
# [6] = JHH-DIPG-1 glioma cell viability, MIPE5.0 library, CellTiter-Glo luminescence, qHTS (AID 1347067); details: JHH-DIPG-1 glioma viability, CellTiter-Glo ATP luminescence;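 note: cells exposed to compound for 48 hours before readout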
# [7] = sensitizers of A549 cells to miR-34 induction, primary screen, imaging, A549 dox-inducible miR-34, nuclei and caspase counts (AID 1347080;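 active = compounds whose cell count with miR-34 switched on is under 0.7 times the count with it off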); details: A549 miR-34 inducible, Hoechst nuclei count, 48 h
# [8] = survival rescue of mitochondrial mutant cells in low glucose, primary screen, MELAS cybrids, Rieske KO mouse fibroblasts, CellTiter-Glo (AID 1508586;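 active = mean z-score across replicates of 1.96 or higher in either the MELAS or the Rieske mutant cell line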;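 note: z relative to plate mean and SD of compound and empty wells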)
# [9] = SU-DIPG-VI glioma cell viability, MIPE4.0 library, CellTiter-Glo luminescence, qHTS (AID 1347066; cut-off not given, nearly all actives have AC50 up to about 30 µM;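 note: cells exposed to compound for 48 hours before readout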); details: CellTiter-Glo ATP luminescence
# [10] = SU-DIPG-XXV glioma cell viability, MIPE5.0 library, qHTS (AID 1347068; cut-off not given, nearly all actives have IC50 up to about 30 µM;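 for IC50: cells exposed to compound for 48 hours before viability readout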)
# [11] = growth inhibition of DIPG glioma cells, dose response, cell-based, SU-DIPG-IV, MIPE4.0, CellTiter-Glo, qHTS (AID 1347063; cut-off not given, nearly all actives have AC50 up to about 30 µM;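 note: compound exposure lasted 48 hours before the viability readout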); details: SU-DIPG-IV viability, CellTiter-Glo ATP luminescence
# [12] = modifiers of HSF1 nuclear foci, imaging, Selleck Cancer Library (AID 1347162; in the data active = plate-normalised HSF1 focus index below about 0.46); details: human cells, at 10 µM; SSMD: measured here: HSF1 foci SSMD mean; cell count: measured here: cell number; plate-normalised HSF1 focus index: stronger effect = lower value
# [13] = stronger effect = lower value, cell number ratio, induced over uninduced
# [14] = measured here: relative caspase fold change +Dox/-Dox
# [15] = measured here: total cells with miR-34 induction, stronger effect = lower value
# [16] = measured here: total cells without miR-34 induction
# [17] = MELAS cybrid survival, CellTiter-Glo 48 h, stronger effect = higher value
# [18] = Rieske KO mouse fibroblast survival, CellTiter-Glo 72 h
structure (smiles),measurement,setting,value
Cc1cc(C(=O)NOCCO)c(Nc2ccc(I)cc2F)n(C)c1=O,AC50,[1],0.166 µM (active)
same,AC50,[2],0.132 µM (active)
same,AC50,[3],0.105 µM (active)
same,AC50,[4],0.132 µM (active)
same,AC50,[5],0.295 µM (active)
same,AC50,[6],0.059 µM (active)
same,fold change,[7]; [13],1.09 (inactive)
same,fold change,[7]; [14],0.434
same,cell count,[7]; [15],3770
same,cell count,[7]; [16],3450
same,z-score,[8]; [17],-0.704 (inactive)
same,z-score,[8]; [18],-1.56
C[C@@H]1C(=O)OC2[C@H](O)[C@]34[C@H]5C[C@@H](C(C)(C)C)[C@]36[C@@H](OC(=O)[C@@H]6O)O[C@@]4(C(=O)O5)[C@]21O (stereo partly specified),outcome,[1],inactive
same,outcome,[2],inactive
same,outcome,[3],inactive
same,outcome,[4],inactive
same,outcome,[5],inactive
same,outcome,[9],inactive
same,outcome,[6],inactive
same,outcome,[10],inactive
CC[C@H](CO)Nc1nc(NCc2ccccc2)c2ncn(C(C)C)c2n1,AC50,[1],20.9 µM (active)
same,AC50,[2],16.6 µM (active)
same,AC50,[3],26.4 µM (active)
same,AC50,[11],20.9 µM (active)
same,fold change,[7]; [13],0.923 (inactive)
same,fold change,[7]; [14],1.07
same,cell count,[7]; [15],983
same,cell count,[7]; [16],1060
same,SSMD,[12],1.82
same,cell count,[12],7490
same,plate-normalised HSF1 focus index,[12],1.11 (inactive)
C[C@H](CCC(=O)O)[C@H]1CCC2C3C[C@H](O)[C@@H]4C[C@H](O)CC[C@]4(C)C3CC[C@@]21C (stereo partly specified),outcome,[1],inactive
same,outcome,[2],inactive
same,outcome,[3],inactive
same,outcome,[4],inactive
same,outcome,[5],inactive
same,outcome,[9],inactive
same,outcome,[6],inactive
same,outcome,[10],inactive
CC(C)(C)OC(=O)CN(Cc1ccc(Cl)cc1)Cc1ccc([N+](=O)[O-])s1,AC50,[1],18.6 µM (active)
same,outcome,[2],inactive
same,outcome,[3],inactive
same,AC50,[4],16.6 µM (active)
same,AC50,[5],11.8 µM (active)
same,outcome,[9],inactive
same,outcome,[10],inactive
C[C@@]1(c2cc(-c3cncnc3)c(F)cc2F)CCSC(N)=N1,outcome,[1],inactive
same,AC50,[2],14.8 µM (active)
same,AC50,[3],14.8 µM (active)
same,outcome,[4],inactive
same,outcome,[5],inactive
same,outcome,[9],inactive
same,outcome,[6],inactive
same,outcome,[10],inactive
same,fold change,[7]; [13],0.883 (inactive)
same,fold change,[7]; [14],1.05
same,cell count,[7]; [15],8550
same,cell count,[7]; [16],9680
same,z-score,[8]; [17],-0.425 (inactive)
same,z-score,[8]; [18],0.36
O=C(O)C1=CC(O)C(O)[C@H](O)C1 (stereo partly specified),outcome,[1],inactive
same,outcome,[2],inactive
same,outcome,[3],inactive
same,outcome,[4],inactive
same,outcome,[5],inactive
same,outcome,[6],inactive
same,outcome,[10],inactive
O=C(Nc1ncc(-c2cc(C(F)F)nn2-c2c(Cl)cccc2Cl)s1)C1CC1,AC50,[1],0.833 µM (active)
same,AC50,[2],13.2 µM (active)
same,AC50,[3],0.662 µM (active)
same,AC50,[4],2.35 µM (active)
same,AC50,[5],1.05 µM (active)
same,AC50,[9],5.26 µM (active)
same,AC50,[6],1.32 µM (active)
same,IC50,[10],1.18 µM (active)
O=C(O)CCCc1c[nH]c2ccccc12,outcome,[1],inactive
same,outcome,[2],inactive
same,outcome,[3],inactive
same,outcome,[4],inactive
same,outcome,[5],inactive
same,outcome,[9],inactive
same,outcome,[6],inactive
same,outcome,[10],inactive
same,fold change,[7]; [13],0.897 (inactive) and 0.923 (inactive)
same,fold change,[7]; [14],0.369 and 0.81
same,cell count,[7]; [15],8600 and 8570
same,cell count,[7]; [16],9590 and 9280
same,z-score,[8]; [17],0.687 (inactive) and -0.261 (inactive)
same,z-score,[8]; [18],0.218 and 0.556
CC(=O)OCCN1C(=O)c2c(C)nc3ccc(S(=O)(=O)N4CCOCC4)cc3c2C1=O,outcome,[1],inactive
same,outcome,[2],inactive
same,outcome,[3],inactive
same,outcome,[4],inactive
same,outcome,[5],inactive
same,outcome,[9],inactive
same,outcome,[6],inactive
same,outcome,[10],inactive
same,SSMD,[12],2.02
same,cell count,[12],7180
same,plate-normalised HSF1 focus index,[12],1.12 (inactive)
Cn1c(CNc2ccc(C(=N)N)cc2)nc2cc(C(=O)N(CCC(=O)O)c3ccccn3)ccc21,outcome,[1],inactive
same,outcome,[2],inactive
same,outcome,[3],inactive
same,outcome,[4],inactive
same,outcome,[5],inactive
same,outcome,[9],inactive
same,outcome,[10],inactive
Nc1nc2c(c(=O)[nH]1)N(C=O)[C@H](CNc1ccc(C(=O)N[C@@H](CCC(=O)O)C(=O)O)cc1)CN2,outcome,[1],inactive
same,outcome,[2],inactive
same,outcome,[3],inactive
same,outcome,[4],inactive
same,outcome,[5],inactive
same,outcome,[9],inactive
same,outcome,[6],inactive
same,outcome,[10],inactive
O=C(O)c1ccc(O)c2ncc(N3CCOCC3)cc12,outcome,[1],inactive
same,AC50,[2],26.4 µM (active)
same,outcome,[3],inactive
same,AC50,[11],23.5 µM (active)
same,AC50,[9],26.4 µM (active)
same,AC50,[6],23.5 µM (active)
same,outcome,[10],inactive
CCc1cccc(CC)c1NC(=O)N1Cc2[nH]nc(NC(=O)c3ccc(N4CCN(C)CC4)cc3)c2C1,AC50,[1],0.934 µM (active)
same,AC50,[2],14.8 µM (active)
same,outcome,[3],inactive
same,AC50,[4],2.09 µM (active)
same,AC50,[5],0.661 µM (active)
same,outcome,[9],inactive
same,fold change,[7]; [13],1 (inactive)
same,fold change,[7]; [14],0.697
same,cell count,[7]; [15],2360
same,cell count,[7]; [16],2350
same,z-score,[8]; [17],-0.115 (inactive)
same,z-score,[8]; [18],-0.878
C[C@H]1[C@H](C)CC[C@]2(C(=O)O)CC[C@]3(C)C(=CC[C@@H]4[C@@]5(C)C[C@@H](O)[C@H](O)[C@@](C)(CO)[C@@H]5CC[C@]43C)[C@H]12,outcome,[1],inactive
same,outcome,[2],inactive
same,outcome,[3],inactive
same,outcome,[4],inactive
same,outcome,[5],inactive
same,outcome,[9],inactive
same,outcome,[10],inactive
